The values below come from PubChem BioAssay AID1851 (National Center for Advancing Translational Sciences (NCATS), 2009).

Each structure is given as a SMILES string. The campaign covered roughly 16,000 compounds. About 5,700 (36%) were called active. About 24% were inconclusive and are not listed. The list shows a part of the results. Values without a mark were called inactive. The call rests on the fitted dose curve; in most records, active means well fitted curve in the direction sought with a large enough effect; inconclusive means small, poorly fitted or top-dose-only effect, or effect the other way; inactive means no such curve, though single readings can be large or run the other way.
On the % scale 0 is the no-effect control and ±100 the full control effect.

Chain of Cytochrome P450 1A2 (Homo sapiens) (P05177 whole entry, looked up): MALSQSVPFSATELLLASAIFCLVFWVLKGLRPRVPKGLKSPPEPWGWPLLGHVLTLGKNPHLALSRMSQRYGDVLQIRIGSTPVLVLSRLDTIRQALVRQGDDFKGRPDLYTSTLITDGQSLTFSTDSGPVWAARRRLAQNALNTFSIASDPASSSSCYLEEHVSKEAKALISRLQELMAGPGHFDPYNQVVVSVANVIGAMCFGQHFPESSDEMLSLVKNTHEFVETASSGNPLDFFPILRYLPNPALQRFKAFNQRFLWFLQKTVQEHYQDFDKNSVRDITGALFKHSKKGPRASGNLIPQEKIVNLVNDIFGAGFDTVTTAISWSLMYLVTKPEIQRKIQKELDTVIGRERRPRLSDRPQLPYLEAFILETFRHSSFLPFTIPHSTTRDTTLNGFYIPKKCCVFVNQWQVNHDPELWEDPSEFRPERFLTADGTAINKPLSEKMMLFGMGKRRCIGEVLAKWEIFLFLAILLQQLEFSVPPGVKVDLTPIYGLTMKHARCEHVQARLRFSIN

The test addresses Cytochrome P450 1A2 (Homo sapiens) (UniProt P05177). Description: Cytochrome panel assay with activity outcomes. The conditions noted are these: recombinant CYP, pro-luciferin dealkylation, luminescence, p450-cyp1a2; series mostly up to 57.1 µM.
In the case of `O=C(O)c1cc(=O)c2c(OCC(O)COc3cccc4oc(C(=O)O)cc(=O)c34)cccc2o1`, the activity, negative = inhibition was 3.24% [at 25.6 µM].

By AC50 is commonly meant the midpoint of the concentration-response curve, whichever way the signal moves. As to `CN(C)CCN(Cc1cccs1)c1ccccn1`, the AC50 result is “inactive”.

In the case of `O=c1c(-c2nnc(SCc3ccc(Cl)c(Cl)c3)o2)cccn1Cc1ccccc1`, the AC50 result was “inactive”.

For the compound `Cn1cccc1C(=O)N1CCC[C@@]2(CCN(c3ccccc3)C2)C1`, the AC50 is 12.6 µM (active).

Consider `C[C@@]1(C(NC(=O)c2ccccc2)c2ccc(-c3ccccc3)cc2)C[C@H]1C1CCCCC1` (some centres undefined), for which the AC50 result was “inactive”.

Consider `N[C@@H](Cc1ccc(O)c(O)c1)C(=O)O`, for which the AC50 result is “inactive”.

Take `CO/N=C1/c2cc(OC)ccc2O[C@@H](c2cccc(OC)c2)[C@H]1O`: the activity, negative = inhibition was -7.77% [at 11.4 µM].

With `Cc1c(CCO)c(=O)n(-c2ccccc2)n1S(=O)(=O)c1c(Cl)cc(Cl)cc1Cl`, the half-maximal activity concentration (AC50) was 12.6 µM (active).

In the case of `CC1=NCC[N@@+]1(CCc1ccccc1)Cc1ccccc1`, the activity, negative = inhibition is -17.6% [at 11.4 µM].

Turning to `CCn1ccc(C(=O)Oc2ccc(Cl)cc2)n1`, the AC50 is 14.1 µM (active).

Regarding `O=Nc1ccc(NOC(=O)c2ccc(Br)cc2)cc1`, the AC50 result was “inactive”.

With `Cc1ncc(N=Nc2ccccc2Cl)c(-c2ccccc2)n1`, the AC50 was 0.631 µM (active).

Regarding `O=C(NNC(=O)c1sc2ccccc2c1Cl)Nc1ccc(Cl)cc1`, the AC50 is 0.501 µM (active).

On to `CN[C@]1(C)[C@H]2CC[C@@H](C2)C1(C)C`, for which the activity, negative = inhibition is 0.247% [at 25.6 µM].

As to `O=C(OC(C(=O)O)C(OC(=O)c1ccccc1)C(=O)NCc1ccccc1)c1ccccc1` (centres undefined), the AC50 entry is “inactive”.

Take `CC(=O)NCCNc1nc(-c2ccc3c(c2)OCO3)nc2ccccc12`: the AC50 is 2.51 µM (active).

Take `O=S(=O)(N/N=C/c1ccc2c(c1)OCCO2)c1ccc(Cl)cc1`: the AC50 is 11.2 µM (active).

Turning to `C[C@@]12C=CC(=O)C=C1CC[C@@H]1[C@@H]2[C@H](O)C[C@]2(C)[C@@H]1CC[C@]2(O)C(=O)CO`, the AC50 result was “inactive”.

As for `COc1ccc2oc(C(=O)c3ccccc3)c(N)c2c1`, the AC50 is 1.26 µM (active).

For the compound `COc1cccc(NC(=O)C2c3cc(OC)c(OC)cc3C(=O)N(C)C2c2cccnc2)c1` (centres undefined), the AC50 result was “inactive”.

As for `COc1ccc(N2C(=O)CCC(C(=O)O)C2c2ccc(F)cc2)cc1` (centres undefined), the AC50 result was “inactive”.

As for `COc1ccc(C2CC(=O)c3cnc(Nc4cc(C)cc(C)c4)nc3C2)cc1` (centres undefined), the AC50 is 14.1 µM (active).

Take `CCCC(=O)N=C1SC2CS(=O)(=O)CC2N1c1ccc(CC)cc1` (centres undefined): the AC50 result is “inactive”.

On to `O=C(O)c1cc(N=Cc2ccccc2O)cc(C(=O)O)c1`, for which the activity, negative = inhibition was -12.6% [at 11.4 µM].

Consider `COc1cccc(OCc2nnc(SCC(=O)NCc3ccco3)n2C)c1`, for which the AC50 result is “inactive”.

With `CCCCC(=O)OCc1cn(-c2ccc(Cl)cc2)nn1`, the AC50 was 0.447 µM (active).

With `Cn1c(=O)c(-c2ccc(F)cc2)nc2cncnc21`, the AC50 is 0.158 µM (active).

On to `CN(C)c1ncc2nc(-c3ccc(F)cc3)c(=O)n(C3CC3)c2n1`, for which the AC50 is 1.58 µM (active).

Regarding `C[C@@]1(O)CCOC(=O)C1`, the AC50 result is “inactive”.

For `CCn1c(N)nc2ccccc21`, the AC50 is 25.1 µM (active).

In the case of `O=C(c1ccccc1NS(=O)(=O)c1cccc([N+](=O)[O-])c1)N1CCOCC1`, the AC50 entry is “inactive”.

In the case of `CCCC(CCC)C(=O)NNc1cc(=O)c2c(=O)n(C)c(=O)n(C)c2[nH]1`, the AC50 entry was “inactive”.

Regarding `O=C(O)C1=CC(=C(c2ccc(O)c(C(=O)O)c2)c2ccc(O)c(C(=O)O)c2)C=CC1=O`, the AC50 is 10 µM (active).

Turning to `CN(C)CC[C@@H](c1ccccc1)c1ccccn1`, the AC50 result was “inactive”.

As for `COC(=O)c1ccc(C23CC2(C(NP(=O)(c2ccccc2)c2ccccc2)c2ccccc2)C3)cc1` (centres undefined), the AC50 was 15.8 µM (active).

On to `c1cncc(CNc2ncncc2-c2ccc3c(c2)OCO3)c1`, for which the AC50 is 0.398 µM (active).

For the compound `CC(=O)Nc1c2c3c(cccc3n(C)c1=O)C(=O)c1ccccc1-2`, the AC50 was 2.51 µM (active).

With `COc1ccc(Nc2ncnc3sc(-c4ccccc4)cc23)cc1`, the AC50 is 0.891 µM (active).

For the compound `Cc1ccnc2nc(C(=O)OCC(=O)Nc3ccc4c(c3)OC(F)(F)O4)nn12`, the AC50 is 8.91 µM (active).

For `CCOc1ccc(N2C(=O)/C(=C/c3cccs3)N(CC(=O)OC)C2=S)cc1`, the AC50 result was “inactive”.

In the case of `COc1ccc2[nH]cc(C=O)c2c1`, the AC50 was 7.08 µM (active).

Regarding `CN(C)S(=O)(=O)c1ccc(C(=O)Nc2ccc(CN3CCCC3)cc2)cc1`, the AC50 was 25.1 µM (active).

Take `COc1ccc(CCn2c3c(c(=O)[nH]c2=O)C(NC(=O)c2cccs2)(C(F)(F)F)C(=O)N3)cc1OC` (centres undefined): the AC50 result was “inactive”.

`COc1ncc2nc(-c3cc(F)cc(F)c3)c(=O)n(C[C@H]3CCCO3)c2n1`: the AC50 was 3.16 µM (active).

`Cc1ccc(N(C(=O)C(F)(F)F)C(C(=O)NC2CCCCC2)c2cccs2)cc1C` (centres undefined): the AC50 result is “inactive”.

On to `N=C(N)SCc1nc(-c2ccc(Cl)cc2)no1`, for which the AC50 was 1.26 µM (active).

In the case of `COC(=O)c1sccc1NC(=O)CSc1ccc(Cl)cc1`, the AC50 was 14.1 µM (active).

For `Cc1cccc(C)c1NC(=O)[C@H](C)N`, the AC50 result was “inactive”.

Take `N#Cc1cccc(-c2nc3cnc(N4CCOCC4)nc3n(C3CC3)c2=O)c1`: the half-maximal activity concentration (AC50) was 2.51 µM (active).

Turning to `S=C(S)O[C@@H]1C[C@@H]2C[C@H]1[C@@H]1CCC[C@H]21`, the AC50 result is “inactive”.

For `O=C(Cc1ccccc1)NCCSCc1ccc(Cl)cc1`, the concentration at half-maximal activity (AC50) is 7.08 µM (active).

Turning to `COc1ccc(C2C(C#N)=C(N)Oc3n[nH]c(C)c32)cc1CN1CCN(c2ccc(F)cc2)CC1` (centres undefined), the AC50 entry was “inactive”.

Consider `O=C(NCCNC[C@@H](O)COc1ccc(O)cc1)N1CCOCC1`, for which the AC50 entry was “inactive”.

Consider `O=C(c1ccco1)N1CCN(C(=O)C2(S(=O)(=O)c3ccc(Cl)cc3)CC2)CC1`, for which the AC50 result was “inactive”.

Consider `N=C(N)c1ccc(N)cc1`, for which the AC50 entry is “inactive”.

Regarding `COc1ccc(CCNC(=O)C2CCN(S(=O)(=O)c3cccc4nsnc34)CC2)cc1OC`, the AC50 entry was “inactive”.

Turning to `COc1ccccc1-c1nc(N2CCN(C)CC2)c2ccccc2n1`, the AC50 was 12.6 µM (active).

Take `O=C(c1cn(-c2ccccc2)nc1-c1cccs1)N1CCOCC1`: the AC50 is 15.8 µM (active).

On to `CC(=O)N1CCC2(CCCN(Cc3nccs3)C2)CC1`, for which the AC50 result is “inactive”.

Turning to `COC(=O)[C@@]1(Cc2ccccc2)[C@H]2c3cc(C(=O)N4CCCC4)n(Cc4ccc(S(C)(=O)=O)cc4)c3C[C@H]2CN1C(=O)c1ccccc1`, the AC50 result was “inactive”.

Regarding `CC(C)CNC(=O)O`, the activity, negative = inhibition was -14.2% [at 11.4 µM].

Consider `COC(=O)N/N=C\C=C\c1ccc2c(c1)OCO2`, for which the AC50 entry was “inactive”.

Consider `CC1CCC(C(=O)O)([C@H](Br)C(=O)O)CC1` (some centres undefined), for which the activity, negative = inhibition is -8.77% [at 11.4 µM].

For `CCCCNc1nc(-c2ccccc2)c(C(=O)OCC)cc1C#N`, the AC50 was 4.47 µM (active).
